Hits are enriched below; roughly 2.4% of the tested compounds scored in any of these assays.
GLS inhibitor = glutaminase GLS (human) inhibition; 0.21% of 410,000 active; O94925; Potency, µM (top dose mostly 45.5 µM), inactives show at the top dose activity change, negative = inhibition, hits mostly inhibitors; GLS enzymatic activity, qHTS titration; also: % is scaled to controls: 0 for no effect and ±100 for the full control effect
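Assay buffer: 45 mM KH2PO4 pH 8.2, 0.02% Tween-20. hKGA acts on L-glutamine (1 mM solution added); product glutamate is reported by an oxidase/peroxidase Amplex Red coupling, with fluorescence taken at baseline and 30 min.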
POLI inh = inhibitors of human DNA polymerase iota. AID 588590. Pol iota fluorescent replication assay, 10 min. Q9UNA4. 1% of 390,000 active. Potency, µM (doses to about 115 µM), for inactives: top-dose activity, negative = inhibition, hits mostly inhibitors
Target sequence (Q9UNA4 whole entry, looked up): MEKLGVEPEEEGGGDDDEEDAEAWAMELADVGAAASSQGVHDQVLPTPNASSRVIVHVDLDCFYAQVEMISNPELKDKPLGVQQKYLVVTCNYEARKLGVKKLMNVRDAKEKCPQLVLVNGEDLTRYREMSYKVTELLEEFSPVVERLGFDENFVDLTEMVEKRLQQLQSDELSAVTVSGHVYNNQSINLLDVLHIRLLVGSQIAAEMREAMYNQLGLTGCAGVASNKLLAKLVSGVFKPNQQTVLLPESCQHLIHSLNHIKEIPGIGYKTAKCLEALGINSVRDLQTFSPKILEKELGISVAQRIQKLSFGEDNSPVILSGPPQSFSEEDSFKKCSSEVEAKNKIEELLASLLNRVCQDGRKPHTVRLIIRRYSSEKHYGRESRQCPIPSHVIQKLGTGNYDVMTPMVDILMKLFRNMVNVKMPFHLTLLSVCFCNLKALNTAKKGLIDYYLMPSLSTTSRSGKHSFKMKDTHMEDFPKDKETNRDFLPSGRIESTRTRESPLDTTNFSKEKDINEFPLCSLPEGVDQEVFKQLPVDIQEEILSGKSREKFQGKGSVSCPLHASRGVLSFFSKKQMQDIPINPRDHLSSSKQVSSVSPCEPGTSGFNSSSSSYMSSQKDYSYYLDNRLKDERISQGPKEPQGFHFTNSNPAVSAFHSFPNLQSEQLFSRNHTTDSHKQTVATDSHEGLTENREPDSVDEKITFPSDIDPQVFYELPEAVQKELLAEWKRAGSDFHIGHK
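Fluorescent replication assay read twice, at 0 min and 10 min after adding 50 nM (final) substrate. Enzyme (10 nM) and compounds were first incubated 15 min at room temperature; enzyme-free buffer wells were negative controls.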
Pol eta inh-1 = blocks human DNA polymerase eta activity | Q9Y253 | recombinant Pol eta, fluorescent DNA replication assay | Potency, µM (doses to about 114 µM), for the others: at the top dose activity change, negative = inhibition, most hits filed as inhibitors | 1.2% of 390,000 active | AID 588591; also: % is scaled to controls: 0 for no effect and ±100 for the full control effect
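Fluorescent replication assay: 50 nM final substrate added after a 15 min room-temperature compound preincubation with 10 nM enzyme. Signal taken at 0 min and again at 10 min.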
APEX1 inh = inhibitors of human APE1 endonuclease. recombinant APE1, TAMRA/BHQ-2 abasic DNA cleavage fluorescence. AID 2517. 0.35% of 350,000 active. Potency, µM (series often up to 65.8 µM), without a hit: top-dose activity change, negative = inhibition, most hits filed as inhibitors;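 also: plate controls were vehicle for no effect and reference inhibitor for full effect; nearly all actives have a fitted effect of over 55% in size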
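Compound pre-exposure to 0.75 nM APE1, 15 min at ambient temperature. Reaction initiated with 50 nM TAMRA/BHQ-2 THF substrate, read immediately in kinetic mode, 525 nm excitation, 598 nm emission.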
POLB inh = DNA polymerase beta (human) inhibition; Potency, µM (titrated, usually from 114 µM), inactives show top-dose activity change, negative = inhibition, hits mostly inhibitors; AID 485314; P06746; Pol beta primer extension/strand displacement, fluorescence kinetic; 1.3% of 340,000 active; also: % is scaled to controls: 0 for no effect and ±100 for the full control effect
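Reaction started by 50 nM substrate onto compound-treated Pol beta (10 nM, 15 min preincubation, room temperature); plates read at 0 min and 10 min. Normalized concentration-effect data fitted by four-parameter Hill equation.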
Pol kappa inh-1 = blocks human DNA polymerase kappa activity; Q9UBT6; purified Pol kappa, fluorescent DNA synthesis assay, 10 min; Potency, µM (top dose mostly 107 µM), for inactives: top-dose activity, negative = inhibition, hits mostly inhibitors; 0.53% of 400,000 active; AID 588579; also: % is scaled to controls: 0 for no effect and ±100 for the full control effect
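Activity was followed as the change in fluorescence between reads at 0 and 10 min after starting the reaction with 50 nM substrate. Beforehand, 10 nM polymerase had been preincubated with compound for 15 min at room temperature.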
PGK validate = blocks T. brucei phosphoglycerate kinase; AID 686980; Potency, µM (top dose mostly 57.5 µM), without a hit: top-dose activity change, negative = inhibition, usual class: inhibitors; shares compounds with Pol kappa inh-1; TbPGK coupled GAPDH assay, Kinase-Glo luminescence; 79% of 500 active; also: % is scaled to controls: 0 for no effect and ±100 for the full control effect; nearly all actives have a fitted effect of over 65% in size
POLI cherry-pick = Confirm cherry-picked inhibitors of human polymerase iota; Pol iota primer extension, TAMRA/BHQ fluorescence; 77% of 1,500 active; AID 720496; Potency, µM, actives largely listed as inhibitors; shares compounds with Pol kappa inh-1
Pol kappa inh-2 = confirmation of human DNA polymerase kappa inhibitors. Potency, µM, hits mostly inhibitors. 76% of 920 active. purified Pol-kappa, fluorescent strand-displacement substrate. shares compounds with Pol eta inh-1
Pol eta inh-2 = Pol eta (human) inhibition, cherry-pick confirmation; 64% of 2,600 active; shares compounds with Pol eta inh-1; Pol eta primer extension, TAMRA/BHQ fluorescence, 10 min; Potency, µM, most hits filed as inhibitors
* = called active by the depositor; ? = inconclusive; · = not tested or not shown; [ ] = another dose, or the depositor's remark. Calls follow the shape of the dose curve; as a rule, active = well fitted curve in the direction sought with a large enough effect; inconclusive = small, poorly fitted or top-dose-only effect, or another doubt; inactive = no such curve, though single readings can be large; an effect the other way counts as inactive or inconclusive. Potency is read from the fitted curve at half-maximal effect.

SMILES	GLS inhibitor	POLI inh	Pol eta inh-1	APEX1 inh	POLB inh	Pol kappa inh-1	POLI cherry-pick	Pol eta inh-2	others
COc1ccc(NC(=O)C2CCN(S(=O)(=O)c3c(C)noc3/C=C/c3ccco3)CC2)cc1	?	?	31.6µM*	·	25.1µM*	?	23.8*	26.9*	PGK validate=10.3µM*;Pol kappa inh-2=11.9*
CC(/C=C1\SC(=S)N(CCC(=O)Nc2cccc(C(=O)O)c2)C1=O)=C\c1ccccc1	10.1%	-11.8%	?	37.8%	?	-13.8%	·	?	Pol kappa inh-2=?
Cc1ccc(OCC(=O)c2c(N)n(C)c(=O)n(C)c2=O)c([N+](=O)[O-])n1	14.1µM*	10µM*	11.2µM*	15µM*	·	35.5µM*	33.6*	30.1*	Pol kappa inh-2=10.6*
Nc1ccc(-c2nc3ccccc3[nH]2)cc1	9.9%	23.4%	-20.5%	-8.3%	?	-0.6%	·	·
Cc1cc(C)c(NC(=O)Cn2nnc(S(=O)(=O)c3ccc(C)c(C)c3)c2N)c(C)c1	-2.5%	79.4µM*	-28.7%	·	10µM*	?	?	·
Oc1ccc(/C=N/N=C(c2ccccc2)c2ccccc2)c(O)c1O	?	?	3.16µM*	?	2.82µM*	?	10.6*	42.6*
CC(NC(=O)c1cccc(Br)c1)c1ccccc1 (stereo unspecified)	-1.6%	36.7%	-14.3%	-7.2%	-11.3%	5.6%	·	·
CN(C)c1ccc(/C=C2\SC(=S)N(Nc3ncc(C(F)(F)F)cc3Cl)C2=O)cc1	-0.3%	11.2µM*	44.7µM*	-1.5%	-1.0%	17.8µM*	21.2*	19*
COc1nccnc1NS(=O)(=O)c1ccc(NC(=S)NC(=O)c2ccccc2)cc1	21.6%	9.9%	-5.0%	16.3%	25.5%	0.2%	·	·
O=C(O)Cn1cnc2scc(-c3ccccc3)c2c1=O	-3.0%	28.8%	-12.5%	14.5%	-24.7%	6.7%	·	·
O=C1C=CC(n2cc(F)c(=O)[nH]c2=O)O1 (stereo unspecified)	4.0%	·	20µM*	·	·	·	·	?	PGK validate=18.3µM*
Cc1ccc(NC(=O)C(C)Oc2ccccc2)cc1S(=O)(=O)N1CCCCCC1 (stereo unspecified)	0.5%	-19.9%	-2.8%	-19.6%	·	-1.3%	·	·
Cc1sc(C2C(C#N)=C(N)N(c3ccc(Cl)cc3)C3=C2C(=O)CCC3)cc1CN1CCOCC1 (stereo unspecified)	-21.1%	22.4%	-2.8%	·	-20.9%	-9.1%[60.1 µM]	·	·
COc1ccc(CCNC(=O)Cn2nnc(-c3ccc(Cl)cc3)n2)cc1OC	-0.4%	-19.5%	-10.2%	·	-28.5%	-8.0%[60.1 µM]	·	·
CNC(=O)CC1C(=O)N(c2ccc(Cl)cc2)C(=S)N1CCc1ccc(OC)c(OC)c1 (stereo unspecified)	-4.1%	26.5%	-6.3%	2.1%	8.6%	-2.4%	·	·
COc1cccc(NC(=O)Cn2cc(C(=O)c3ccc(C)cc3)c(=O)c3cc(OC)ccc32)c1	-2.6%	?	79.4µM*	8.6%	20µM*	1.8%	47.4*	·
Cc1ccc(NC(=O)CN(C)C(=O)c2cccc(-n3cccc3)c2)cc1	?	8.91µM*	2.51µM*	0.947µM*	·	17.8µM*	15*	16.9*
O=C(O)/C(=C\c1ccc(Cl)c([N+](=O)[O-])c1)c1ccc(S(=O)(=O)N2CCCC2)s1	4.2%	39.8µM*	22.4µM*	11.3%	·	?	?	?	Pol kappa inh-2=?
CC(C)(C)c1ccc(S(=O)(=O)c2cnc(SCC(=O)Nc3ccc(F)c(Cl)c3)[nH]c2=O)cc1	2.1%	?	28.2µM*	·	79.4µM*	?	?	?
CCOC(=O)c1cccc(NC(=O)c2cc3cc4cc(OC)ccc4nc3s2)c1	-15.9%	256.8%	?	·	?	-21.2%	?	?	Pol kappa inh-2=18.9*
O=C(CSc1ccsc1[N+](=O)[O-])NCc1ccco1	-8.4%	?	22.4µM*	-5.9%	?	79.4µM*	67*	30.1*	Pol kappa inh-2=42.3*
O=C(/C=C/c1ccccc1)Nc1sc2c(c1C(=O)O)CCC2	0.9%	?	-9.9%	-0.5%	4.6%	?	·	·
O=C(COc1ccc(F)cc1)OCc1cc(=O)n2nc(-c3cccs3)sc2n1	-2.7%	?	-9.9%	·	?	?	·	·
C=CCN(CC=C)S(=O)(=O)c1ccc(F)cc1	5.8%	18.8%	-7.3%	4.0%	45.9%	-20.1%	·	·
Cc1ccccc1NC(=O)CSc1ccsc1[N+](=O)[O-]	?	11.2µM*	2.82µM*	?	20µM*	35.5µM*	18.9*	16.9*
SMILES	GLS inhibitor	POLI inh	Pol eta inh-1	APEX1 inh	POLB inh	Pol kappa inh-1	POLI cherry-pick	Pol eta inh-2	others
CC(=O)Nc1cccc(OCC(=O)Nc2ccccc2)c1	4.4%	28.6%	-7.8%	-3.7%	-5.1%	3.3%	·	·
O=C(O)c1cc(O)c2c(c1)[C@@H]([C@H]1c3cc(C(=O)O)cc(O)c3C(=O)c3c(O[C@@H]4O[C@H](CO)[C@@H](O)[C@H](O)[C@H]4O)cccc31)c1cccc(OC3O[C@H](CO)[C@@H](O)[C@H](O)[C@H]3O)c1C2=O (stereo partly specified)	?	-107.4%	-99.8%	0.0844µM*	·	-97.0%	2.99*	6.01*	PGK validate=2.59µM*;Pol kappa inh-2=2.67*
COc1ccc(/C=N/Nc2ccccc2C(=O)O)cc1Cn1cc([N+](=O)[O-])cn1	?	?	-2.1%	-3.3%	-4.0%	-19.0%	·	·
CCCn1nnc(NC(=O)/C=C/c2ccco2)n1	2.6%	9.4%	-10.3%	-1.3%	-14.2%	-3.9%	·	·
O=C(N=Nc1c(O)[nH]c2ccc([N+](=O)[O-])cc12)c1ccccc1Cl	-8.3%	37.8%	39.8µM*	-0.5%	-29.8%	5.7%	67*	?
O=C(NNC(=O)c1ccccc1Br)c1ccc2nc[nH]c2c1	17.2%	?	22.4µM*	?	22.4µM*	?	?	53.6*
O=c1c(-c2ccc(O)cc2)coc2cc(O)cc(O)c12	36.5%	-0.6%[58.9 µM]	-1.2%[57.1 µM]	-1.4%	?	-14.5%[60.1 µM]	·	·
COc1ccc(-c2ccc3c(c2)c(Sc2ccccc2)c(-c2ccccc2)n3C)cn1	-0.2%	·	·	·	·	·	·	·
